# Test results from ChEMBL document CHEMBL3988442, “University of Dundee, Small-Polar-MMV Screening Library” (2021).
# Out of some 48,000 compounds screened, about 13,000 (27%) showed an effect of 50% or more. The list shows a part of the results.
# System: Wolbachia pipientis
# Assay: Anti-Wolbachia Cell-Based Screen
# Type: functional
# Set-up: scale not given: in the data most compounds retested in dose-response had high values
# Details: 5 µM
row,SMILES,Percent Effect [%]
1,Cn1nc(C2CN(S(C)(=O)=O)C2)c2nccnc21,134.2
2,O=C(NCCn1nc(-n2cncn2)ccc1=O)c1ccsc1,90.98
3,CO[C@H]1CN(C(=O)c2ccc(C)o2)[C@@H]2CCCO[C@H]12,2.722
4,CC(C)c1nc(C2CCCN2C(=O)CCn2cncn2)no1 (stereo unspecified),104.8
5,CCOc1ccccc1CNC(=O)NCC(c1cnn(C)c1)N(C)C (stereo unspecified),-20.46
6,CN1CCO[C@@H]2CN(S(=O)(=O)c3ccccc3)CC[C@@H]2C1.O=C(O)C(F)(F)F,-5.775
7,Cl.O=C(Nc1nc2c(s1)CNCC2)NC1CCCC1,156.5
8,O=C(C1CN(CC2CC2)CC12CCOCC2)N1CCCC1 (stereo unspecified),-4.912
9,Cc1nn(C)cc1-c1cc(C(F)F)n2nc(CCC(=O)O)nc2n1,110.6
10,COc1cc(N2CCC3(CCCN(C(=O)c4cccnc4)C3)C2)ncn1.O=C(O)C(F)(F)F (stereo unspecified),-28.04
11,CS(=O)(=O)N1Cc2cnn(CC3CC3)c2C(COCC2CC2)C1.O=C(O)C(F)(F)F (stereo unspecified),-10.17
12,COc1ccc(CN2CCO[C@H]3CN(C4CCCC4)CC[C@H]3C2=O)cc1.O=C(O)C(F)(F)F,4.442
13,CN1CC(c2ccccc2)CC12CCN(C(=O)c1ccc(Cl)cc1)CC2 (stereo unspecified),-14.14
14,Cc1cc(C(=O)Nc2ccnc(OC3CCOC3)c2)c(C)o1 (stereo unspecified),-9.731
15,O=C(Cc1cn2ccccc2n1)N1CCCC(n2ccnc2)C1 (stereo unspecified),115.6
16,Cc1occc1C(=O)Nc1ccc(C(=O)NC[C@H]2CCCN2)cc1,-11.64
17,CC(=O)N1CC[C@@H](N2CCN(C)CC2)[C@@H]1Cc1ccccc1,-7.108
18,CC(=O)N1N=C(c2ccco2)OC1C(=O)N(C)CCc1ccccc1 (stereo unspecified),108.8
19,CCOc1cc(CNC(C)c2ccc(F)cc2)ccn1 (stereo unspecified),-5.561

row,SMILES,Percent Effect [%]
1,Cc1oc(C(C)C)cc1C(=O)N1C[C@H]2CC[C@@H]1CN(c1ncccn1)C2,6.387
2,O=C(Cn1nc2c(cc1=O)CCCC2)NC(C(=O)O)c1ccccc1 (stereo unspecified),110.7
3,CCOC1CCN(C(=O)c2cc(-c3ccc(Cl)cc3)on2)CC1,-1.009
4,COc1nc2c(cc1C(=O)N(C)Cc1n[nH]c3c1CCCC3)CCC2,-1.669
5,Cc1csc(CN2CC[C@H]3O[C@H](C(=O)Nc4cccnc4)CC[C@H]32)n1.O=C(O)C(F)(F)F.O=C(O)C(F)(F)F,273.2
6,CC(CN1CCOCC1)NCC1CCN(c2cnn(C)c(=O)c2)CC1 (stereo unspecified),-0.8467
7,Cc1ncsc1C(=O)NC1CCN(CC(=O)N(C)c2ccccc2)CC1,-1.351
8,CC(C)NC(=O)N1CCCCC1c1nnc2n1CCNC2 (stereo unspecified),134
9,COc1ccccc1OCCNC(=O)N1CCC(n2cncn2)CC1,92.74
10,CC(C)C(=O)N1CCOC[C@H](Oc2ccc(C(F)(F)F)cc2)C1,-12.72
11,CC(C)CC(NC(=O)c1ccc[nH]1)C(=O)N1CCC(CO)CC1 (stereo unspecified),4.263
12,CCc1nc(C2CCCN2CC(=O)Nc2cc(C)no2)no1 (stereo unspecified),85.76
13,CN1CCC(N(Cc2ccccc2)C(=O)c2ccn3cncc3c2)CC1,-5.801
14,CC(C)(C)c1ncc(C(=O)NC(C(N)=O)c2ccccc2)s1 (stereo unspecified),80.78
15,CS(=O)(=O)NCCC(=O)N1Cc2cnc(-c3ccccc3)nc2C1,16.59
16,COc1ccc(S(=O)(=O)NCC(O)c2sccc2C)cc1Cl (stereo unspecified),7.194
17,O=C(COc1ccc(Cl)cc1)Nc1cnc(N2CCOCC2)nc1,-3.73
18,CCCOC(=O)N1CCCC(c2nnc(CN3CCOCC3)n2C)C1 (stereo unspecified),-3.793
19,COc1ccc(N2CCN(Cc3nc(CSC)no3)CC2=O)cc1,98.96

row,SMILES,Percent Effect [%]
1,Cc1noc([C@@H]2CCCN2C(=O)C2CCN(CC(N)=O)CC2)n1,1.357
2,Cc1cc(SC(C)(C)C)ccc1NCC(=O)NC(N)=O,1.645
3,COc1ccc(S(=O)(=O)C(F)(F)F)cc1NC(=O)CSCC#N,5.684
4,CCCN1CCC(NCc2cccc(CN3CCOC(C)C3)c2)CC1 (stereo unspecified),27.7
5,c1ccc(O[C@H]2COCCN(Cc3cccc4c3OCO4)C2)cc1,-7.306
6,O=C(O)c1cc2c(nc1-c1ccncc1)CCN(Cc1ccoc1)CC2,-1.034
7,Cc1nc(CNC2CC(=O)N(CCc3cccc(Cl)c3)C2)c[nH]1 (stereo unspecified),91.72
8,COc1ccc(CN(C)[C@@H]2CN(C(=O)c3ccnn3C)C[C@H]2O)cc1,97.48
9,COC(=O)C(CNC(=O)Nc1cn[nH]c1)Cc1cccc(C)c1 (stereo unspecified),-11.43
10,Cc1ccnc(NC(=O)c2ccc(Cl)o2)c1,-0.2777
11,CC(=O)NC1CCN(C(=O)Nc2ccc(SC(F)F)cc2)CC1,1.325
12,Cc1cnc(N2CCC3(CCN(Cc4csc(C)n4)C3=O)C2)nc1.O=C(O)C(F)(F)F (stereo unspecified),101.3
13,CC1CCN(S(=O)(=O)NC(C)Cc2ccco2)CC1 (stereo unspecified),1.293
14,O=C(Cc1cccs1)NC1(C(=O)NCC2CC2)CCCC1,4.522
15,c1coc(-c2nc(CN3CCn4c(nnc4C4CC4)C3)cs2)c1,21.52
16,CC(C)(CO)CCCNC(=O)NC1(C)Cc2ccccc2C1,128.7
17,COc1cccc(N2CCN(C(C(=O)O)c3ccc(OC)nc3)CC2)c1 (stereo unspecified),-2.782
18,CC(C)Oc1ccccc1CNC(=O)N(C)C(C)CS(C)(=O)=O (stereo unspecified),-10.62
